The values below come from PubChem BioAssay (EPA / NIEHS).

Common to all, as to conditions: mRNA level, 48 h; actives raise or lower the signal
Read-out in test [1]: Lipoprotein lipase (LPL), LPL (gene 4023)
The test is described as follows: LTEA_HepaRG_LPL: Life Technologies and Expression Analysis (LTEA) Assay for Lipoprotein lipase (LPL) using HepaRG (AID 2283515). The method in brief:
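Read-out is LPL transcript level by qRT-PCR, normalized to three housekeeping genes and fitted bidirectionally against the DMSO control. Human HepaRG cells received chemicals for 48 h at up to 100 uM.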

Read-out in test [2]: MicroRNA 122 (MIR122), gene 406906
The test is described as follows: LTEA_HepaRG_MIR122: Life Technologies and Expression Analysis (LTEA) Assay for MicroRNA 122 (MIR122) using HepaRG (AID 2283516). Also: the transcript read is the microRNA miR-122. The method in brief: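 HepaRG, 48 h exposure, 8-pt half-log from 100 uM, 0.5% DMSO; TaqMan qRT-PCR; bidirectional fit vs DMSO.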

Read-out in test [3]: matrix metalloproteinase-3 (MMP3), MMP3 (gene 4314)
The test is described as follows: LTEA_HepaRG_MMP3: Life Technologies and Expression Analysis (LTEA) Assay for matrix metalloproteinase-3 (MMP3) using HepaRG (AID 2283519). The method in brief: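 HepaRG, human; 48 h dosing, 8 conc. (max 100 uM, half-log), duplicate, 0.5% DMSO. Readout: MMP3 transcript by Fluidigm TaqMan qRT-PCR, ACTB/GAPDH/POLR2A-normalised. Gain or loss fitted vs DMSO.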

Read-out in test [4]: Paternally Expressed 10 (PEG10), PEG10 (gene 23089)
The test can be described thus: LTEA_HepaRG_PEG10: Life Technologies and Expression Analysis (LTEA) Assay for Paternally Expressed 10 (PEG10) using HepaRG (AID 2283520).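 As to AC50: PEG10 transcript by qRT-PCR normalised to ACTB GAPDH and POLR2A.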 The method in brief: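 Chemicals tested on HepaRG cells for 48 h, highest concentration 100 uM. PEG10 expression assessed by qRT-PCR relative to DMSO control.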

Read-out in test [5]: Protein phosphatase 2A (PPP2R4), PTPA (gene 5524)
The test is described as follows: LTEA_HepaRG_PPP2R4: Life Technologies and Expression Analysis (LTEA) Assay for Protein phosphatase 2A (PPP2R4) using HepaRG (AID 2283522). The procedure, abridged: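 Gene-expression endpoint in HepaRG hepatic cells: 48 h treatment across eight half-log concentrations up to 100 uM in 0.5% DMSO. PPP2R4 mRNA by qRT-PCR, normalized to three endogenous control genes.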

Read-out in test [6]: solute carrier (SLC22A1), SLC22A1 (gene 6580)
The test can be described thus: LTEA_HepaRG_SLC22A1: Life Technologies and Expression Analysis (LTEA) Assay for solute carrier (SLC22A1) using HepaRG (AID 2283524). The method in brief: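 HepaRG (human liver line), 48 h dosing in serum-free induction medium; 8 conc., half-log down from 100 uM, 0.5% DMSO vehicle, duplicates. Endpoint: SLC22A1 mRNA, qRT-PCR, housekeeping-normalized; gain/loss fit vs DMSO.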

Read-out in test [7]: Pyruvate Dehydrogenase Kinase 4 (PDK4), PDK4 (gene 5166)
The test can be described thus: LTEA_HepaRG_PDK4: Life Technologies and Expression Analysis (LTEA) Assay for Pyruvate Dehydrogenase Kinase 4 (PDK4) using HepaRG (AID 2283525). The method in brief: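 In this multiplexed human HepaRG expression assay, cells are treated 48 h with test chemicals across an eight-point range starting at 100 uM. PDK4 mRNA changes, normalized to ACTB/GAPDH/POLR2A, are fitted in both directions relative to vehicle.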

Read-out in test [8]: NAD(P)H dehydrogenase [quinone] 1 (NQO1), NQO1 (gene 1728)
The test can be described thus: LTEA_HepaRG_NQO1: Life Technologies and Expression Analysis (LTEA) Assay for NAD(P)H dehydrogenase [quinone] 1 (NQO1) using HepaRG (AID 2283526). The procedure, abridged:
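Human HepaRG hepatic cells received chemicals for 48 h in serum-free induction medium with 0.5% DMSO, up to 100 uM. Expression was assessed by TaqMan qRT-PCR against housekeeping controls and fitted bidirectionally against DMSO.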

Read-out in test [9]: Nuclear factor erythroid 2-related factor 2 (Homo sapiens) (UniProt Q16236)
The test can be described thus: LTEA_HepaRG_NFE2L2: Life Technologies and Expression Analysis (LTEA) Assay for Nuclear factor erythroid 2-related factor 2 (NFE2L2) Transcription Factor using HepaRG (AID 2283527).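 As to outcome: TaqMan qRT-PCR transcript level normalised to ACTB GAPDH and POLR2A housekeeping genes.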 The procedure, abridged:
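Transcript level of NFE2L2 is the read-out, measured by microfluidic TaqMan qRT-PCR and normalized to three housekeeping genes. Human HepaRG cultures received test chemical for 48 h at up to 100 uM in half-log steps. Gain or loss of signal is fitted relative to 0.5% DMSO.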

Read-out in test [10]: succinate dehydrogenase complex iron sulfur subunit B (SDHB), SDHB (gene 6390)
The test can be described thus: LTEA_HepaRG_SDHB: Life Technologies and Expression Analysis (LTEA) Assay for succinate dehydrogenase complex iron sulfur subunit B (SDHB) using HepaRG (AID 2283528). The procedure, abridged: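 HepaRG, 48 h exposure, 8-pt half-log series from 100 uM in 0.5% DMSO, duplicates. Readout: SDHB mRNA by Fluidigm qRT-PCR vs housekeeping genes; bidirectional fit relative to DMSO.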

Read-out in test [11]: Signal transducer and activator of transcription 3 (Homo sapiens) (UniProt P40763)
The test can be described thus: LTEA_HepaRG_STAT3: Life Technologies and Expression Analysis (LTEA) Assay for Signal transducer and activator of transcription (STAT3) using HepaRG (AID 2283529). The procedure, abridged: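 Read-out is STAT3 mRNA level by qRT-PCR, normalized to three housekeeping genes, in human HepaRG liver cells treated for 48 h. Concentrations ran from 100 uM downward in half-log steps; curves were fitted for gain or loss relative to 0.5% DMSO.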

Read-out in test [12]: solute carrier (SLCO1B1), SLCO1B1 (gene 10599)
The test can be described thus: LTEA_HepaRG_SLCO1B1: Life Technologies and Expression Analysis (LTEA) Assay for solute carrier (SLCO1B1) using HepaRG (AID 2283530). The method in brief: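 Differentiated human HepaRG cells, plated 48 h, switched to serum-free induction medium and exposed in duplicate for 48 h to 8 half-log concentrations (top 100 uM) in 0.5% DMSO. SLCO1B1 mRNA by TaqMan qRT-PCR, normalized to ACTB/GAPDH/POLR2A.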

Read-out in test [13]: sulfotransferase 2A1 (SULT2A1), SULT2A1 (gene 6822)
The test is described as follows: LTEA_HepaRG_SULT2A1: Life Technologies and Expression Analysis (LTEA) Assay for sulfotransferase 2A1 (SULT2A1) using HepaRG (AID 2283531). The procedure, abridged:
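Differentiated human HepaRG cells in serum-free induction medium were exposed for 48 h to eight half-log concentrations (top 100 uM, 0.5% DMSO). SULT2A1 mRNA was measured by qRT-PCR, normalized to ACTB, GAPDH and POLR2A, and fitted bidirectionally against DMSO.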

Read-out in test [14]: Transforming Growth Factor (TGFB1), TGFB1 (gene 7040)
The test can be described thus: LTEA_HepaRG_TGFB1: Life Technologies and Expression Analysis (LTEA) Assay for Transforming Growth Factor (TGFB1) Transporter using HepaRG (AID 2283533). The method in brief: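 Differentiated human HepaRG cells in serum-free induction medium were exposed in duplicate for 48 h to eight concentrations (top 100 uM, half-log steps, 0.5% DMSO). TGFB1 mRNA was quantified by qRT-PCR, normalized to ACTB, GAPDH, POLR2A, and fitted bidirectionally against DMSO.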

Read-out in a further test: TIMP1, TIMP1 (gene 7076)
The test can be described thus: LTEA_HepaRG_TIMP1: Life Technologies and Expression Analysis (LTEA) Assay for TIMP1 using HepaRG (AID 2283534).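 As to outcome: TaqMan qRT-PCR signal normalized to ACTB GAPDH and POLR2A housekeeping genes.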 The procedure, abridged: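 Differentiated human HepaRG cells in serum-free induction medium were exposed 48 h to chemicals (8 half-log concentrations, top 100 uM, 0.5% DMSO). TIMP1 mRNA was quantified by TaqMan qRT-PCR, normalized to ACTB/GAPDH/POLR2A; bidirectional fit versus DMSO.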

Read-out in a further test: MYC, MYC (gene 4609)
The test can be described thus: LTEA_HepaRG_MYC: Life Technologies and Expression Analysis (LTEA) Assay for MYC using HepaRG (AID 2283518). The procedure, abridged:
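Differentiated human HepaRG cells, plated 48 h then switched to serum-free induction medium, were exposed in duplicate for 48 h to 8-point half-log series up to 100 uM in 0.5% DMSO. MYC mRNA measured by qRT-PCR, normalized to ACTB/GAPDH/POLR2A.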

Read-out in test [15]: Phosphatase and tensin (PTEN), PTEN (gene 5728)
The test can be described thus: LTEA_HepaRG_PTEN: Life Technologies and Expression Analysis (LTEA) Assay for Phosphatase and tensin (PTEN) using HepaRG (AID 2283523). The procedure, abridged: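 Read-out is PTEN transcript level by multiplexed TaqMan qRT-PCR after 48 h chemical treatment of human HepaRG cultures in serum-free induction medium. Concentrations spanned 100 uM downward in half-log steps, 0.5% DMSO throughout; activity fitted in both directions against vehicle.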

Read-out in test [16]: Nuclear factor NF-kappa-B p105 subunit (Homo sapiens) (UniProt P19838)
The test can be described thus: LTEA_HepaRG_NFKB1: Life Technologies and Expression Analysis (LTEA) Assay for Nuclear Factor Kappa B Subunit 1 (NFKB1) using HepaRG (AID 2283521). The procedure, abridged: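 Differentiated human HepaRG cells were exposed for 48 h in serum-free induction medium to eight concentrations (top 100 uM, half-log steps, 0.5% DMSO), in duplicate. NFKB1 mRNA was measured by TaqMan qRT-PCR, normalized to ACTB/GAPDH/POLR2A, and fitted bidirectionally against DMSO.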

Read-out in test [17]: Transforming Growth Factor (TGFA), TGFA (gene 7039)
The test can be described thus: LTEA_HepaRG_TGFA: Life Technologies and Expression Analysis (LTEA) Assay for Transforming Growth Factor (TGFA) using HepaRG (AID 2283532). The procedure, abridged: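 HepaRG (human liver line), 48 h exposure, 8 conc. half-log down from 100 uM, 0.5% DMSO vehicle, duplicates; serum-free induction medium. TGFA mRNA by TaqMan qRT-PCR, ACTB/GAPDH/POLR2A normalization; gain/loss fit vs DMSO.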

Calls of active or inactive are those of the source. The calls were made as follows: active = hit-call score of the fitted dose curve at least 0.9, where 1 is the maximum; inactive = score below 0.9.

Sequence of Nuclear factor erythroid 2-related factor 2 (Homo sapiens) (Q16236 whole entry, looked up): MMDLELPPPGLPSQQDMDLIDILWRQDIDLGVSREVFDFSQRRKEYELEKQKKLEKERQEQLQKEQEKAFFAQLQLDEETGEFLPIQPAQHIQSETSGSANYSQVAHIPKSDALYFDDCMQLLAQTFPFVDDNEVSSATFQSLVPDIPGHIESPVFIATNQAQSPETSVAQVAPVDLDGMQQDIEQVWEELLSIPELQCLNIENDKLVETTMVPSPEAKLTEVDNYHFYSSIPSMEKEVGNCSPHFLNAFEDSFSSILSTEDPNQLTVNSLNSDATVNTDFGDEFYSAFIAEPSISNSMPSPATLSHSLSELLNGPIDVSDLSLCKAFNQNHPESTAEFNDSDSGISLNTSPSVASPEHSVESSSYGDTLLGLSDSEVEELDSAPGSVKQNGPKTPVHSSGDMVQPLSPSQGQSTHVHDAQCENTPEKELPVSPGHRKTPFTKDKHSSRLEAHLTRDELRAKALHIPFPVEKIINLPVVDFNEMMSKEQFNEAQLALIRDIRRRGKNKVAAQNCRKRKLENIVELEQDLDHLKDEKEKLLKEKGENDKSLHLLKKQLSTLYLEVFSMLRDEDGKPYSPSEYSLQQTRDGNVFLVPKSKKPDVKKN
Sequence of Signal transducer and activator of transcription 3 (Homo sapiens) (P40763 whole entry, looked up): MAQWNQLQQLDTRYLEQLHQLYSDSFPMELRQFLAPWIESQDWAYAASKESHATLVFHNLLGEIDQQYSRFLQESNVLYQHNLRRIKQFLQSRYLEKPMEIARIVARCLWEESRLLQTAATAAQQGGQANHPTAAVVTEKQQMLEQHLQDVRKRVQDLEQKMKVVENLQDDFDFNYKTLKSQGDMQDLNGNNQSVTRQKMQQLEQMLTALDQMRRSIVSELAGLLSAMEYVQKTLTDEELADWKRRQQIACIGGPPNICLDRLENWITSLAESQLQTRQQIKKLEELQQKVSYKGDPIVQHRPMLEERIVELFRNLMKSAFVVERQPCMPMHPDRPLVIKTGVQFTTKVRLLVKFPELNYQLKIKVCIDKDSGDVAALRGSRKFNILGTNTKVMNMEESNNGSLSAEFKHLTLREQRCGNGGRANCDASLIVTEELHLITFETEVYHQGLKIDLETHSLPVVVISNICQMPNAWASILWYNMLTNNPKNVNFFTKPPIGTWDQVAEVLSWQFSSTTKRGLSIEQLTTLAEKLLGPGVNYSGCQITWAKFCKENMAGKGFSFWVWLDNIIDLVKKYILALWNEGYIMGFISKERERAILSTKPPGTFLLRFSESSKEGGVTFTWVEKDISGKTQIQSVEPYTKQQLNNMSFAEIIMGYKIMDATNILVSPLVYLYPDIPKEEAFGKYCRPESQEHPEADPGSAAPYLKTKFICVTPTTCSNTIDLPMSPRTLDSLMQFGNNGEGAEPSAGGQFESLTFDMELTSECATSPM
Sequence of Nuclear factor NF-kappa-B p105 subunit (Homo sapiens) (P19838 whole entry, looked up): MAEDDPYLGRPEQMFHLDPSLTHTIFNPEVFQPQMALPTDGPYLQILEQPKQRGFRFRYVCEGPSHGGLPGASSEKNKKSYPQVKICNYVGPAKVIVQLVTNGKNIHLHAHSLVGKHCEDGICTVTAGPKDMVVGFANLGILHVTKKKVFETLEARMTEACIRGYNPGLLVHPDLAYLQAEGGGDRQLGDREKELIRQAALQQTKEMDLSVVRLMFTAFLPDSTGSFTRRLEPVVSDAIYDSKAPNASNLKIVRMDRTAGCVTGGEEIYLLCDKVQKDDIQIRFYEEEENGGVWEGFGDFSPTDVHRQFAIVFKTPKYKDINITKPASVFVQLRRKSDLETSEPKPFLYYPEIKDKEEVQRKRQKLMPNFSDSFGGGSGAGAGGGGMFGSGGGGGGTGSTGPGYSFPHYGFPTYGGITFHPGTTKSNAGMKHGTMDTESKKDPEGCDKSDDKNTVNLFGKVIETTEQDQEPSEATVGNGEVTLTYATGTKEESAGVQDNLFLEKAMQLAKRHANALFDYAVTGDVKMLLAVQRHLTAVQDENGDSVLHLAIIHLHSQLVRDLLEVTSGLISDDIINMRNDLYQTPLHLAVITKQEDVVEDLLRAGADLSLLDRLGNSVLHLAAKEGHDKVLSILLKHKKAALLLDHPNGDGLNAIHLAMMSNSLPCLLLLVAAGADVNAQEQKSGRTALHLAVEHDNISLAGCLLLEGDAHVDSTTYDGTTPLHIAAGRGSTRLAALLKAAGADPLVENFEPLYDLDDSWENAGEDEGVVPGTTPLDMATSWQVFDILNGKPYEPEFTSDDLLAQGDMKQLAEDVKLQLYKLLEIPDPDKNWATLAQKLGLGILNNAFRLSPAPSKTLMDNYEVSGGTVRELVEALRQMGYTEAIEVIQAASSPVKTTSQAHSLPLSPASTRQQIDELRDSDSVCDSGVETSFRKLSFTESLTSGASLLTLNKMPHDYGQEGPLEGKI

On to `O=C(Nc1ccc(Cl)cc1)Nc1ccc(Cl)c(Cl)c1`, for which the half-maximal activity concentration (AC50) in [1] was 12.7 µM (active); in [3], 28.1 µM (active); in test [4], 21.8 µM (active); in test [5] it was 21.3 µM (active); in [6], 17.4 µM (active); in test [7], 27 µM (active). Also, the AC50 in test [8] was 17.8 µM (active); in [10], 13.2 µM (active); in test [11] it was 14.2 µM (active); in [12], 18.7 µM (active); in test [13], 22.7 µM (active); in [14], 24.4 µM (active). The AC50 with TIMP1, TIMP1 (gene 7076) was 16 µM (active). Also, the call in test [2] and in [9] was inactive.
On to `CN(C)C(=O)C1(N2CCCCC2)CCN(CC[C@@]2(c3ccc(Cl)c(Cl)c3)CN(C(=O)c3ccccc3)CCO2)CC1`, for which the AC50 was 24.8 µM (active) in [1]; 10.9 µM (active) in test [2]; 21.4 µM (active) in the test with MYC, MYC (gene 4609); 27.2 µM (active) in test [5]; 27.6 µM (active) in test [6]; 47.2 µM (active) in [9]. The AC50 is 22.5 µM (active) in test [10]; 47.2 µM (active) in test [11]; 23.1 µM (active) in test [12]; 23.3 µM (active) in [13]; 47.2 µM (active) in [14]; 17.4 µM (active) with TIMP1, TIMP1 (gene 7076). Moreover, the result in test [3], in test [4], in test [15], in test [7] and in test [8] was inactive.
Take `Cc1cccc2ccccc12`: the result in test [1], in test [2], in [3], in test [4], in test [16] and in test [5] was inactive. For the same molecule, the molecule was classed as inactive in test [15], in test [6], in test [7], in [8], in test [9] and in test [10]. The outcome was “inactive” in test [12]; “inactive” in [13]; “inactive” in test [17]; “inactive” in test [14]; “inactive” in the test with TIMP1, TIMP1 (gene 7076).
In the case of `CC[C@H](NC(=O)c1cc(F)ccc1NS(=O)(=O)c1cccc2cccnc12)c1ccccc1`, the outcome was “inactive” in test [1]; “inactive” with MYC, MYC (gene 4609); “inactive” in [16]; “inactive” in test [5]; “inactive” in test [7]; “inactive” in [8]. The outcome in test [9] was “inactive”; in test [10], “inactive”; in test [14] it was “inactive”; with TIMP1, TIMP1 (gene 7076), “inactive”. Besides, the AC50 in test [2] is 47.8 µM (active); in test [4], 19.1 µM (active); in test [6], 50.8 µM (active); in test [12], 77.6 µM (active); in test [13], 84.8 µM (active).
